# Assay results reported in the OligoGym collection.
# Assays:
# Assay in all cases: pooled miR-30 sensor sort-seq; sequence = guide strand
# Details in all cases: shRNA
# [1] = target: TBC1D7
# [2] = target: TAS1R2
# [3] = target: TAS2R31
# [4] = target: TBC1D10A
# [5] = target: TC2N
# [6] = target: TCTN3
# [7] = target: TEAD3
# [8] = target: TGFB1I1
# [9] = target: TMEFF2
# Further: reference of the scale not given here.
sequence,measurement,setting,value
TTACGATACATCATCACCTTGG,sensor-assay potency score (higher = more potent),[1],0.3
TAGGCAGACATGAAGGTGCAGA,sensor-assay potency score (higher = more potent),[2],-0.389
TTAACAGCAAAAAACATAGCAG,sensor-assay potency score (higher = more potent),[3],-0.409
TTCTGCATCCAAGATAGCCTTG,sensor-assay potency score (higher = more potent),[4],-0.737
TTCACAGAAGAACATGTCCCAG,sensor-assay potency score (higher = more potent),[4],-0.889
TAGAAGAGGATCATGTAGCACT,sensor-assay potency score (higher = more potent),[2],-0.0652
TATCTTCTCTGCACTGTTCAGT,sensor-assay potency score (higher = more potent),[1],0.23
TTGTTGATCTCCTCCACCGCAA,sensor-assay potency score (higher = more potent),[2],-0.437
TTGATCTTCCAAGTCAAGTTTC,sensor-assay potency score (higher = more potent),[3],-0.849
TCACAGAAGAACATGTCCCAGA,sensor-assay potency score (higher = more potent),[4],-0.251
TTGTCTCGCAGCTCATCGCTGA,sensor-assay potency score (higher = more potent),[2],-0.453
TTCTTTTGTCCGTACAATCTCT,sensor-assay potency score (higher = more potent),[3],-0.58
TTGCTCACGATCGCGTCTGAGC,sensor-assay potency score (higher = more potent),[1],-1.01
TTCTGCTGTAACTTCACCTTGC,sensor-assay potency score (higher = more potent),[4],0.827
TTGTGCTTCTTGGCCATCCATT,sensor-assay potency score (higher = more potent),[4],-1.02
TTGCTCAGCAGGCATATGCATG,sensor-assay potency score (higher = more potent),[4],-1.58
TTGCAGGTATAGCTCTGGCTGG,sensor-assay potency score (higher = more potent),[2],-1.05
TTTTGTCCGTACAATCTCTTTC,sensor-assay potency score (higher = more potent),[3],-0.469
TTTCTCGCTGTAGTAGCCGGGC,sensor-assay potency score (higher = more potent),[4],-0.648
TAGCACACATCCACGATCTCAT,sensor-assay potency score (higher = more potent),[2],0.125
TTGTTATCTTCTCTGCACTGTT,sensor-assay potency score (higher = more potent),[1],-0.778
TTCGACAGCTACAAAAACTAGG,sensor-assay potency score (higher = more potent),[1],-0.269
TAGAACCACTACCACACTGGAA,sensor-assay potency score (higher = more potent),[3],-1.01
TAGGACCACTCGTTATTCGGGC,sensor-assay potency score (higher = more potent),[2],-0.986
TTCATATTCATCTTCAGTGTGG,sensor-assay potency score (higher = more potent),[2],0.0168
AATAGAACCACTACCACACTGG,sensor-assay potency score (higher = more potent),[3],0.475
TAACAGCAAAAAACATAGCAGG,sensor-assay potency score (higher = more potent),[3],-0.785
TTTTACACAAAGAACACCCCAC,sensor-assay potency score (higher = more potent),[4],0.708
TAGCATTTTGACTATTTGGGAC,sensor-assay potency score (higher = more potent),[5],-0.206
TATATCATCAGTCAGAGCCAAG,sensor-assay potency score (higher = more potent),[6],-1.46
TTGAAGTGAATGATTCGCCTCC,sensor-assay potency score (higher = more potent),[6],0.789
TTTAATATAGCGTGCAATCAAC,sensor-assay potency score (higher = more potent),[7],-1.47
TATAGCGTGCAATCAACTCATT,sensor-assay potency score (higher = more potent),[7],-1.09
TCTTTTCTTATCTTCAGACTGG,sensor-assay potency score (higher = more potent),[8],-0.149
ATTTGTGGAGCTCACCACCGGT,sensor-assay potency score (higher = more potent),[8],-0.966
TTGTTGTATTGTCTGAACTGTA,sensor-assay potency score (higher = more potent),[9],-0.51
